This is an account of results in PubChem BioAssay (NCATS).

The structures appear in SMILES notation. Values joined by “and” are separate entries in the source; they are usually repeats but may differ in a detail not shown here. Equal entries are not always repeated. Records with an inconclusive call do not appear. A call without a number means that no potency is given here. Active and inactive are the calls of the source. Calls come from the whole dose curve; as a rule, active = well fitted cell-killing curve with a large enough effect; inconclusive = small, poorly fitted or top-dose-only effect, or effect the other way; inactive = no such curve, though single readings can be large or run the other way.
Potency is the fitted concentration of half-maximal effect.

A short description of the experiment: Viability qHTS for spleen associated tyrosine kinase inhibitor (SYKi) drug resistant MV4-11 cells (AID 1963824). Note: nearly all actives have a fitted effect of over 35% in size. As to conditions: SYKi-resistant MV4-11 viability, CellTiter-Glo, 72 h; series mostly up to 45 µM. An excerpt: Department of Medicine, Hematology/Oncology
University Hospital Frankfurt, Germany.
Trials have shown promising clinical activity of the selective SYK inhibitor entospletinib in patients with high expressing HOXA9/MEIS1 acute leukemias. As the development of resistance mechanisms is a common problem in the use of targeted drugs, we performed a chemical library screen to identify drug sensitivities in SYK inhibitor resistant AML cells. […] Glucocorticoids are potent immunosuppressants which work in part by inhibiting the transcription of cytokine genes.
Described herein is a viability screen to look for activity in the SYK inhibitor drug resistant cell line against four NCATS compound libraries (MIPE 5.0, NPC, NPACT, and Kinase) totaling 11372 compounds. Active hits were reacquired for confirmation and further secondary assay testing.
SEQUENCE No. (e.g., 1, 2, 3, etc.); […] (e.g., Cells, Incubation, Reagent, etc.); VALUE; DESCRIPTION.
1; Media; 2uL; white, solid-bottom Corning assay plate.
2; Compounds; 23nL; Echo acoustic dispenser.
3; Cell; 5uL; 500 cells per well.
4: Incubation; 72hr; 37 C, 5% CO2, 95% humidity.
5; Reagent; 3uL; CellTiter-Glo reagent (Promega).
6; Incubation; 10min; room temperature.
7; Detection; Luminescence; ViewLux plate reader (PerkinElmer).
NOTES (numbers refer to Sequence numbers above
1. Quantitative high-throughput screening (qHTS) of small molecule compounds was conducted on drug resistant SYKi MV4-11 cell line.
2. Twenty-three nanoliter of small molecule compounds were added to each assay plates using the Echo acoustic dispenser (Beckman Coulter).
3. Cells were seeded into the assay plates at a final density of 500 cells in 5uL of media per well using the Multidrop Combi dispenser.
4. Plates were covered with stainless steel gasketed lids and incubated for 72 hours at standard cell culture conditions.
5. Viability was assessed by adding 3uL of CellTiter-Glo detection reagent (Promega).
6. Plates were covered with gasket lids and incubated for 10 minutes at room temperature.
7. Luminescence was measured on a ViewLux plate reader (PerkinElmer).
Background: Quantitative high-throughput screening tests each substance at several concentrations.
For the molecule `CN1C(C(=O)Nc2ccccn2)=C(O)c2sc(Cl)cc2S1(=O)=O`, the Potency is 16.6 µM (active). The value for `Cc1occc(=O)c1O[C@@H]1O[C@H](CO[C@@H]2OC[C@](O)(CO)[C@H]2O)[C@@H](O)[C@H](O)[C@H]1O` was “inactive”; that for `CN(C)CCCOc1ccc(-c2ccc3ncc4c(c3c2)n(C2CCOCC2)c(=O)n4C)cn1` was 2.04 µM (active); that for `COC(=O)C[C@@H]1C(C(=O)O)=CO[C@@H](O[C@@H]2O[C@H](CO)[C@@H](O)[C@H](O)[C@H]2O)/C1=C\COC(=O)/C=C\c1ccccc1` was “inactive”. Regarding `CC(/C=C/C1(O)C(C)(C)CC(O)CC1(C)O)OC1OC(CO)C(O)C(O)C1O` (stereo not given), the Potency entry was “inactive”. The value for `COc1cc2ncnc(Nc3cccc(I)c3)c2cc1OC` was 2.91 µM (active) and 13 µM (active); that for `COc1cccc(-c2cc(=O)c3ccccc3o2)c1N` was 18.4 µM (active).

For the molecule `C=C[C@H]1[C@H](O[C@@H]2O[C@H](CO)[C@@H](O)[C@H](O)[C@H]2O)OC=C(C(=O)OC)[C@H]1C/C=C(/C=O)[C@@H]1C(C(=O)OC)=CO[C@@H](O[C@@H]2O[C@H](CO)[C@@H](O)[C@H](O)[C@H]2O)[C@@H]1C=C`, the Potency entry was “inactive”. The result for `CCC(C)C1NC(=O)C2CCCN2C(=O)C(C(C)C)NC(=O)c2ccccc2NC(=O)C(Cc2ccc(O)cc2)NC(=O)C(C)NC(=O)C(C(C)O)NC1=O` (stereo not given) reads “inactive”; that for `CC(=O)O[C@H]1C[C@@H](O)C(C)(C)C2C[C@@H](OC(C)=O)[C@]3(C)C(CC[C@@]4(C)[C@H](c5ccoc5)OC(=O)[C@H]5O[C@]543)[C@]21C` (stereo not given in full), “inactive”. The value for `O=C1N=C(O)CN1/N=C/c1ccc(-c2ccc([N+](=O)[O-])cc2)o1` was “inactive”; that for `CS(=O)(=O)c1ccc([C@@H](CC2CCCC2)C(=O)Nc2cnccn2)cc1Cl` was 25.1 µM (active). The result for `FC(F)(F)Oc1ccc(-c2ccc3nnc(C(F)(F)F)n3c2)cc1` reads “inactive”. For `C=C1C(=O)OC(CCCCCCCC)C1C(=O)O` (stereo not given), the Potency result is “inactive”.

`COC(=O)C1=CO[C@@H](O[C@@H]2O[C@H](CO)[C@@H](O)[C@H](O)[C@H]2O)[C@@H]2[C@@](C)(O)[C@@H](O)C[C@]12O`: the Potency entry was “inactive”. The value for `CCOC(=O)[C@H](CCc1ccccc1)N[C@@H](C)C(=O)N1CCC[C@H]1C(=O)O` was “inactive”; that for `O=C(O)COCCN1CCN(C(c2ccccc2)c2ccc(Cl)cc2)CC1` (stereo not given) was “inactive”.

For `C#Cc1cccc(Nc2ncnc3cc4c(cc23)OCCOCCOCCO4)c1`, the Potency is 18.6 µM (active).

For `CC[C@H](C)C(=O)O[C@H]1CCC=C2C=C[C@H](C)[C@H](CC[C@@H]3C[C@@H](O)CC(=O)O3)[C@H]21`, the Potency is 4.68 µM (active). As for `COc1ccc(S(=O)(=O)Nc2nnc(CC(C)C)s2)cc1`, the Potency entry is “inactive”.

On to `NCC(=O)Nc1ccc(-n2nc(C(F)(F)F)cc2-c2ccc3c(ccc4ccccc43)c2)cc1`, for which the Potency was 2.91 µM (active) and 4.68 µM (active).

Turning to `Cc1sc2c(c1C)C(c1ccc(Cl)cc1)=N[C@@H](CC(=O)Nc1ccc(OCCOCCOCCOCCNc3cccc4c3C(=O)N(C3CCC(=O)NC3=O)C4=O)cc1)c1nnc(C)n1-2` (stereo not given in full), the Potency is 0.0166 µM (active). The value for `CNC(C)C(=O)NC(C(=O)N1CCCC1c1nc(C(=O)c2ccc(F)cc2)cs1)C1CCCCC1` (stereo not given) was 2.59 µM (active); that for `CNC(=O)COC(=O)NCCC1CCN(c2cccc(C)n2)CC1` was “inactive”; that for `COc1ccc(Sc2ccc(NC(=O)c3ccccc3Cl)cc2C#N)cc1` was 25.9 µM (active). The value for `C/C(=C\CO[C@@H]1O[C@H](CO[C@H]2OC[C@](O)(CO)[C@H]2O)[C@@H](O)[C@H](O)[C@H]1O)C(C)(C)O` was “inactive”; that for `COc1cc(/C=C/C(=O)O[C@H]2CC[C@]34C[C@]35CC[C@]3(C)[C@@H]([C@H](C)CCC=C(C)C)CC[C@@]3(C)[C@@H]5CC[C@H]4C2(C)C)ccc1O` was 16.4 µM (active); that for `C/C=C(\C)C(=O)O[C@H]1C=CC(=O)O[C@H]1/C=C/[C@@H](O)[C@H](C)O` was 3.66 µM (active). The value for `CC1(C)OC2=C(C(=O)c3ccccc3C2=O)[C@H](NCc2ccccc2)[C@@H]1O` was 2.63 µM (active); that for `C=CCc1ccc(O[C@@H]2O[C@H](CO[C@@H]3O[C@H](CO)[C@@H](O)[C@H](O)[C@H]3O)[C@@H](O)[C@H](O)[C@H]2O)c(O)c1` was “inactive”; that for `C[C@]1(O)CC[C@@H]2C(C(=O)O)=CO[C@@H](O[C@@H]3O[C@H](COC(=O)/C=C/c4ccc(O)c(O)c4)[C@@H](O)[C@H](O)[C@H]3O)[C@@H]21` was “inactive”. As for `CC1(c2ccccc2)OC(C(=O)O)=CC1=O` (stereo not given), the Potency result is “inactive”. The result for `C=C1C(=O)O[C@@H]2[C@H]1CCC(C)=C(CCC(=O)O)[C@@]2(C)O` reads 4.11 µM (active); that for `Cc1cc(Nc2nc(N[C@@H](C)c3ccc(F)cc3)c(C#N)cc2F)n[nH]1`, 580 nM (active) and 590 nM (active). The value for `Cc1ccc2nc(NCCN)c3ncc(C)n3c2c1` was 4.61 µM (active) and 2.63 µM (active). The value for `Cc1c(-c2cnccn2)ssc1=S` was 4.68 µM (active); that for `CC1(C)CC2C(O)c3cocc3CC(C)(O)C2C1` (stereo not given) was “inactive”. In the case of `C#Cc1cccc(Nc2nc3cc(C(=O)O)ccc3c3cncnc23)c1`, the Potency is 2.91 µM (active). The value for `COC(=O)c1cc(Br)cnc1N1CCC(NC2CCCCC2)C(O)C1` (stereo not given) was “inactive”; that for `COc1cc(O)cc(C)c1C(=O)O[C@H]1[C@@H](OC(C)=O)[C@H](n2ccc(=O)[nH]c2=O)O[C@@H]1CO` was “inactive”.
